The record followed here is PMC11006913.

Holding throughout (assay): PBM; 200 nM protein, PBS
Common to all, as to details: dsDNA, one strand shown

Experiment [1] has as its target HOXC9 (Homo sapiens, UniProt P31274 178-260, K195R).
Experiment [2] concerns the target HOXC9 (Homo sapiens, UniProt P31274 178-260).
Experiment [3] concerns the target HOXC9 (Homo sapiens, UniProt P31274 178-260, R193K).
Experiment [4] addresses HOXC9 (Homo sapiens, UniProt P31274 178-260, R222W).
The target in experiment [5] is ALX3 (Homo sapiens, UniProt O95076 139-225, N203Q).
Sequence of ALX3 (Homo sapiens, UniProt O95076 139-225, N203Q) (O95076 139-225 N203Q): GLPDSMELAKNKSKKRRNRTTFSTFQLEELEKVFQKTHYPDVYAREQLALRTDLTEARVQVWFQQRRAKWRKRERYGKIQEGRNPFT
The target of experiment [6] is ALX3 (Homo sapiens, UniProt O95076 139-225).
Sequence of ALX3 (Homo sapiens, UniProt O95076 139-225) (O95076 139-225): as the sequence (O95076 139-225 N203Q) above, with Q65N counted along it
For experiment [7], the target named is ALX3 (Homo sapiens, UniProt O95076 139-225, L168Q).
Sequence of ALX3 (Homo sapiens, UniProt O95076 139-225, L168Q) (O95076 139-225 L168Q): as the sequence (O95076 139-225 N203Q) above, with L30Q, Q65N counted along it
Experiment [8] concerns the target ALX3 (Homo sapiens, UniProt O95076 139-225, L168V).
Experiment [9] addresses ALX3 (Homo sapiens, UniProt O95076 139-225, N203S).
Experiment [10] addresses HOXD13 (Homo sapiens, UniProt P35453 263-343, T313R).
Experiment [11] addresses HOXD13 (Homo sapiens, UniProt P35453 263-343).
Experiment [12] deals with HOXD13 (Homo sapiens, UniProt P35453 263-343, T313A).
Sequence of HOXD13 (Homo sapiens, UniProt P35453 263-343, T313A) (P35453 263-343 T313A): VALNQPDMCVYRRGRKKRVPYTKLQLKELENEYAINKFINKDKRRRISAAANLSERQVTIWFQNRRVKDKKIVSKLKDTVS
Experiment [13] concerns the target T1, PAX4 (Homo sapiens, UniProt O43316 9-242, R200K).
T1 sequence: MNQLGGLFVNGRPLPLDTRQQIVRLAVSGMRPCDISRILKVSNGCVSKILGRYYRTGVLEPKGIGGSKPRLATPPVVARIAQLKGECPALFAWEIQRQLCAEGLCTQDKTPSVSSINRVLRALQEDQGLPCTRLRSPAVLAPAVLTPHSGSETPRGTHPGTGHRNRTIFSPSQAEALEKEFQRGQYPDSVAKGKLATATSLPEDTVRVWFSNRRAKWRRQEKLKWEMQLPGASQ

Experiment [14] deals with T2, PAX4 (Homo sapiens, UniProt O43316 9-242, F177V).
T2 sequence: T1 sequence with F169V, K192R

Experiment [15] concerns the target T3, PAX4 (Homo sapiens, UniProt O43316 9-242, F177Y).
T3 sequence: T1 sequence with F169Y, K192R

The target of experiment [16] is HOXC10 (Homo sapiens, UniProt Q9NYD6 254-340).
Sequence of HOXC10 (Homo sapiens, UniProt Q9NYD6 254-340) (Q9NYD6 254-340): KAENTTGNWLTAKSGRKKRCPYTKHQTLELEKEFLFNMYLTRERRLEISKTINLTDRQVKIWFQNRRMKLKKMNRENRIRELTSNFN
Experiment [17] addresses HOXC10 (Homo sapiens, UniProt Q9NYD6 254-340, K271E).

Changes are numbered by the printed parent chain.

Sequence of ALX3 (Homo sapiens, UniProt O95076 139-225, L168V) (O95076 139-225 L168V): as the sequence (O95076 139-225 N203Q) above, with L30V, Q65N counted along it
Sequence of HOXC9 (Homo sapiens, UniProt P31274 178-260, R193K) (P31274 178-260 R193K): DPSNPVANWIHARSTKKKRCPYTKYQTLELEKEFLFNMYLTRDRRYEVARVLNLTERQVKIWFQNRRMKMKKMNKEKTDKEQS
Sequence of HOXC9 (Homo sapiens, UniProt P31274 178-260, R222W) (P31274 178-260 R222W): as the sequence (P31274 178-260 R193K) above, with K16R, R45W counted along it
Sequence of HOXC9 (Homo sapiens, UniProt P31274 178-260, K195R) (P31274 178-260 K195R): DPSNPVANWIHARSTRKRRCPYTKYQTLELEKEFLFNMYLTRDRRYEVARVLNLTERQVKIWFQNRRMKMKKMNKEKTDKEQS
Sequence of HOXC9 (Homo sapiens, UniProt P31274 178-260) (P31274 178-260): as the sequence (P31274 178-260 R193K) above, with K16R counted along it
Sequence of ALX3 (Homo sapiens, UniProt O95076 139-225, N203S) (O95076 139-225 N203S): as the sequence (O95076 139-225 N203Q) above, with Q65S counted along it
Sequence of HOXD13 (Homo sapiens, UniProt P35453 263-343, T313R) (P35453 263-343 T313R): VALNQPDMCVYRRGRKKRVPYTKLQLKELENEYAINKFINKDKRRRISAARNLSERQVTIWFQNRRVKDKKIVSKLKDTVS
Sequence of HOXD13 (Homo sapiens, UniProt P35453 263-343) (P35453 263-343): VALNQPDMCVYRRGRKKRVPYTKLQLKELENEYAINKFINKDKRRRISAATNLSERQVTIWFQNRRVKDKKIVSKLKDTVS
Sequence of HOXC10 (Homo sapiens, UniProt Q9NYD6 254-340, K271E) (Q9NYD6 254-340 K271E): as the sequence (Q9NYD6 254-340) above, with K18E counted along it

Turning to TCCCAGGA, the binding signal with HOXC9 [1] is 9.51 upbm affinity estimate (log intensity, higher = more binding, comparable within an allelic series); in the experiment with HOXC9 [2] it was 9.58 upbm affinity estimate (log intensity, higher = more binding, comparable within an allelic series); with HOXC9 [3], 9.57 upbm affinity estimate (log intensity, higher = more binding, comparable within an allelic series); with HOXC9 [4], 9.72 upbm affinity estimate (log intensity, higher = more binding, comparable within an allelic series).

Turning to CAGACCCC, the binding signal with ALX3 [5] is 7.73 upbm affinity estimate (log intensity, higher = more binding, comparable within an allelic series); with ALX3 [6], 7.61 upbm affinity estimate (log intensity, higher = more binding, comparable within an allelic series); with ALX3 [7], 7.69 upbm affinity estimate (log intensity, higher = more binding, comparable within an allelic series); in the experiment with ALX3 [8] it was 7.66 upbm affinity estimate (log intensity, higher = more binding, comparable within an allelic series); in the experiment with ALX3 [9] it was 7.74 upbm affinity estimate (log intensity, higher = more binding, comparable within an allelic series).

For the sequence ACCGCCGG, the binding signal with ALX3 [5] was 7.72 upbm affinity estimate (log intensity, higher = more binding, comparable within an allelic series); in the experiment with ALX3 [6], 7.95 upbm affinity estimate (log intensity, higher = more binding, comparable within an allelic series); with ALX3 [7] it was 7.7 upbm affinity estimate (log intensity, higher = more binding, comparable within an allelic series); with ALX3 [8], 7.65 upbm affinity estimate (log intensity, higher = more binding, comparable within an allelic series); in the experiment with ALX3 [9], 7.69 upbm affinity estimate (log intensity, higher = more binding, comparable within an allelic series).

In the case of CCAGGCAG, the binding signal with ALX3 [5] is 7.78 upbm affinity estimate (log intensity, higher = more binding, comparable within an allelic series); with ALX3 [6], 7.65 upbm affinity estimate (log intensity, higher = more binding, comparable within an allelic series); with ALX3 [7], 7.7 upbm affinity estimate (log intensity, higher = more binding, comparable within an allelic series); in the experiment with ALX3 [8], 7.82 upbm affinity estimate (log intensity, higher = more binding, comparable within an allelic series); with ALX3 [9], 7.76 upbm affinity estimate (log intensity, higher = more binding, comparable within an allelic series).

CCTACCGC: the binding signal with HOXC9 [1] is 9.66 upbm affinity estimate (log intensity, higher = more binding, comparable within an allelic series); in the experiment with HOXC9 [2] it was 9.63 upbm affinity estimate (log intensity, higher = more binding, comparable within an allelic series); with HOXC9 [3], 9.56 upbm affinity estimate (log intensity, higher = more binding, comparable within an allelic series); with HOXC9 [4], 9.71 upbm affinity estimate (log intensity, higher = more binding, comparable within an allelic series).

On to CGTGGCGC, for which the binding signal in the experiment with HOXC9 [1] is 9.49 upbm affinity estimate (log intensity, higher = more binding, comparable within an allelic series); with HOXC9 [2], 9.5 upbm affinity estimate (log intensity, higher = more binding, comparable within an allelic series); with HOXC9 [3], 9.45 upbm affinity estimate (log intensity, higher = more binding, comparable within an allelic series); in the experiment with HOXC9 [4], 9.81 upbm affinity estimate (log intensity, higher = more binding, comparable within an allelic series).

As to CGCCGAAG, the binding signal with HOXC9 [1] was 9.52 upbm affinity estimate (log intensity, higher = more binding, comparable within an allelic series); with HOXC9 [2] it was 9.6 upbm affinity estimate (log intensity, higher = more binding, comparable within an allelic series); with HOXC9 [3] it was 9.42 upbm affinity estimate (log intensity, higher = more binding, comparable within an allelic series); in the experiment with HOXC9 [4], 9.77 upbm affinity estimate (log intensity, higher = more binding, comparable within an allelic series).

In the case of CTGGCGGC, the binding signal with HOXD13 [10] is 9.52 upbm affinity estimate (log intensity, higher = more binding, comparable within an allelic series); with HOXD13 [11], 9.59 upbm affinity estimate (log intensity, higher = more binding, comparable within an allelic series); with HOXD13 [12] it was 9.5 upbm affinity estimate (log intensity, higher = more binding, comparable within an allelic series).

On to AGGGGGGG, for which the binding signal with HOXC9 [1] was 9.2 upbm affinity estimate (log intensity, higher = more binding, comparable within an allelic series); with PAX4 [13], 9.12 upbm affinity estimate (log intensity, higher = more binding, comparable within an allelic series); with HOXC9 [2], 9.24 upbm affinity estimate (log intensity, higher = more binding, comparable within an allelic series); with HOXC9 [3] it was 9.31 upbm affinity estimate (log intensity, higher = more binding, comparable within an allelic series); with PAX4 [14], 8.93 upbm affinity estimate (log intensity, higher = more binding, comparable within an allelic series); with PAX4 [15], 9.09 upbm affinity estimate (log intensity, higher = more binding, comparable within an allelic series). The binding signal with HOXC9 [4] was 9.11 upbm affinity estimate (log intensity, higher = more binding, comparable within an allelic series).

As to CGGGCTTC, the binding signal in the experiment with PAX4 [13] is 9.13 upbm affinity estimate (log intensity, higher = more binding, comparable within an allelic series); with PAX4 [14] it was 9.17 upbm affinity estimate (log intensity, higher = more binding, comparable within an allelic series); with PAX4 [15], 9.09 upbm affinity estimate (log intensity, higher = more binding, comparable within an allelic series).

Take CAGGCCCC: the binding signal with ALX3 [5] was 7.7 upbm affinity estimate (log intensity, higher = more binding, comparable within an allelic series); with ALX3 [6], 7.63 upbm affinity estimate (log intensity, higher = more binding, comparable within an allelic series); with ALX3 [7], 7.69 upbm affinity estimate (log intensity, higher = more binding, comparable within an allelic series); in the experiment with ALX3 [8], 7.7 upbm affinity estimate (log intensity, higher = more binding, comparable within an allelic series); with ALX3 [9], 7.69 upbm affinity estimate (log intensity, higher = more binding, comparable within an allelic series).

For ACCGTGGG, the binding signal with HOXC10 [16] is 10.1 upbm affinity estimate (log intensity, higher = more binding, comparable within an allelic series); with HOXC10 [17], 10 upbm affinity estimate (log intensity, higher = more binding, comparable within an allelic series).

Turning to CCGGACCA, the binding signal in the experiment with HOXC9 [1] was 9.48 upbm affinity estimate (log intensity, higher = more binding, comparable within an allelic series); with HOXC9 [2] it was 9.57 upbm affinity estimate (log intensity, higher = more binding, comparable within an allelic series); with HOXC9 [3], 9.51 upbm affinity estimate (log intensity, higher = more binding, comparable within an allelic series); with HOXC9 [4], 9.77 upbm affinity estimate (log intensity, higher = more binding, comparable within an allelic series).

For CGAGGCAC, the binding signal with HOXC9 [1] is 9.69 upbm affinity estimate (log intensity, higher = more binding, comparable within an allelic series); with HOXC9 [2], 9.79 upbm affinity estimate (log intensity, higher = more binding, comparable within an allelic series); with HOXD13 [10] it was 9.57 upbm affinity estimate (log intensity, higher = more binding, comparable within an allelic series); with HOXC9 [3] it was 9.72 upbm affinity estimate (log intensity, higher = more binding, comparable within an allelic series); with HOXD13 [11] it was 9.71 upbm affinity estimate (log intensity, higher = more binding, comparable within an allelic series); with HOXD13 [12] it was 9.78 upbm affinity estimate (log intensity, higher = more binding, comparable within an allelic series). Besides, the binding signal with HOXC9 [4] is 9.7 upbm affinity estimate (log intensity, higher = more binding, comparable within an allelic series).

On to ATTTGAAC, for which the binding signal in the experiment with HOXC9 [1] was 10.9 upbm affinity estimate (log intensity, higher = more binding, comparable within an allelic series); in the experiment with HOXC9 [2], 10.8 upbm affinity estimate (log intensity, higher = more binding, comparable within an allelic series); in the experiment with HOXC9 [3] it was 11 upbm affinity estimate (log intensity, higher = more binding, comparable within an allelic series).
